# Screening results deposited in PubChem by several laboratories.
# HIF-2a inh – inhibitors of HIF-2a. 786-0 RCC cells HIF-2a reporter, luciferase luminescence, overnight. inhibition, % at 18.8 µM. 360,000 tested, 0.72% active. AID 624352;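 active means inhibition of the luminescence signal of 40% or more relative to plate controls, in a single-dose primary screen at 18.75 µM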
# EWS-Fli block – inhibitors of EWS/Fli oncoprotein transcriptional activity. 350,000 tested, 0.67% active. inhibition, % at 12.6 µM. A673 NR0B1-luciferase reporter, viability-normalised. AID 651661;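 active means mean inhibition of at least 50% after viability correction, with every replicate also passing that limit; inconclusive means mean reaches 50% but only one of two replicates passes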;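 further: firefly luciferase signal divided by Alamar Blue viability fluorescence both relative to DMSO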
# CF NFkB block – cystic fibrosis NF-kB activation inhibition. KKLEB NF-kB-GFP reporter, PAF-induced, GFP fluorescence overnight. inhibition, % at 5 µM. 360,000 tested, 0.86% active. AID 588850;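 active means at least 50% inhibition at 5 µM, scaled per plate between neutral and stimulator controls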;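 further: PAF is a Pseudomonas aeruginosa culture filtrate used as stimulus; plate controls were PAF-stimulated DMSO wells for no effect and unstimulated DMSO wells for full effect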
# PAX8 reporter – PAX8 transcriptional activity inhibition. inhibition, % at 12.6 µM. RMG-I TPO-luciferase reporter, SteadyGlo, 24 h. 360,000 tested, 1.2% active. AID 652154;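 active means mean replicate inhibition at least 60% with every replicate also reaching 60%; inconclusive means only one of the two criteria is met; inactive means mean below 60% and not all replicates reaching 60%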;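 further: luciferase light reporting Pax8 driven TPO promoter activity; plate controls were median of neutral control wells for no effect and mitoxantrone controls for full effect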
# KKLEB tox – reduces viability of KKLEB cystic fibrosis airway cells; KKLEB CF airway cells viability, ATPlite luminescence, overnight; hits give low values; cells stimulated with P. aeruginosa culture filtrate; activity change (cytotoxicity), % at 5 µM; 360,000 tested, 0.36% active; AID 602141;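 active means corrected activity change at or below -50% at 5 µM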
# The depositor's hits bear a star; ? = inconclusive; / = no result given; ! = not confirmed by another sample. Rows were chosen to be rich in hits. Some 2.1% of all compounds tested hit in one or more screens of this group.
SMILES,HIF-2a inh,EWS-Fli block,CF NFkB block,PAX8 reporter,KKLEB tox
COc1ccc(-c2csc(NC(C)=O)n2)cc1OC,-39,/,-1,-19,-12
O=C(NCc1nc2ccccc2[nH]1)C1=C[C@@H](c2ccc(Br)cc2)C[C@@H](OCc2ccc(CO)cc2)O1,19,15,-10,85*!,5
C[C@@H]1CCCCO[C@@H](CN(C)Cc2ccc(C(F)(F)F)cc2)[C@H](C)CN([C@H](C)CO)C(=O)c2cc(NS(=O)(=O)c3cn(C)cn3)ccc2O1,/,4,/,/,/
COc1ccc2c(COC(=O)CNC(=O)C34CC5CC(CC(C5)C3)C4)cc(=O)oc2c1,6,5,1,122*,-6
Cc1cc(C(=O)COC(=O)c2n[nH]c3ccccc23)c(C)n1C,-82,/,16,/,16
O=C(Nc1cccc(NC(=O)c2ccc([N+](=O)[O-])o2)c1)c1ccco1,-13,29,43,92*,-8
Cn1cc(C(=O)CCl)c2ccccc21,9,15,54*,12,-15
Cc1cccc(CNc2ncnc3ccc(-c4ccc5c(c4)OCCO5)cc23)c1,16,22,5,80*,-2
C[C@@H]1CN([C@H](C)CO)C(=O)c2cc(NC(=O)Nc3ccc(F)cc3)ccc2O[C@@H](C)CCCCO[C@H]1CN(C)C(=O)C1CCCCC1,/,17,/,86*,/
N#C[C@@H]1[C@@H](c2ccccc2)[C@@H](CO)N1S(=O)(=O)Cc1ccccc1,/,-1,/,1,/
CCCCNC(=O)C(Sc1ccccc1)c1ccccc1 (stereo not given),15,-9,8,145*,-6
C[C@@H]1CCCCO[C@H](CN(C)S(=O)(=O)c2ccc(F)cc2)[C@@H](C)CN([C@@H](C)CO)C(=O)c2cc(NC(=O)Nc3ccc(F)cc3)ccc2O1,/,5,/,62*,/
CC(=O)O[C@H]1C(=O)[C@@]2(C)[C@H]([C@H](OC(=O)c3ccccc3)[C@]3(O)C[C@H](OC(=O)[C@H](O)[C@@H](NC(=O)c4ccccc4)c4ccccc4)C(C)=C1C3(C)C)[C@]1(OC(C)=O)CO[C@@H]1C[C@@H]2O,13,65*,22,26,31
COc1ccc(C(NC(=O)C2CCN(Cc3ccc(Oc4ccccc4)cc3)CC2)c2ccccc2C)cn1 (stereo not given),-6,30,24,63*,-10
C[C@@H]1CN([C@H](C)CO)C(=O)c2cc(/C=C/c3ccccc3)cnc2O[C@@H]1CN(C)C,/,-17,/,/,/
C[C@@H]1CCCCO[C@@H](CN(C)S(=O)(=O)c2ccc(Cl)cc2)[C@H](C)CN([C@@H](C)CO)C(=O)c2cc(NC(=O)Nc3ccc(C(F)(F)F)cc3)ccc2O1,/,-3,/,22,/
COc1ccc2c3c([nH]c2c1)[C@H](CO)N(C(=O)c1cccnc1)CC31CCN(C(=O)c2cccnc2)CC1,/,-4,/,-22,/
O=C(Nc1nc2ccccc2[nH]1)c1ccc(OC(F)F)cc1,-70,38,-4,-88,-24
COc1ccc(-c2sc3cc4c(cc3c2-c2ccc(OCCN3CCCCC3)cc2)OCO4)cc1,11,/,72*,/,-78*
C=C(C)[C@@H]1CC[C@]2(C(=O)O)CC[C@]3(C)C(CCC4[C@@]5(C)CC[C@H](O)C(C)(C)C5CC[C@]43C)C12 (stereo not given in full),2,-2,79*,/,-76*
CC(C)Oc1ccc(C(=O)Nc2nc3ccccc3[nH]2)cc1,55*,81*,-12,68*,-50*
O=S(=O)(c1ccccc1F)N1CC[C@@H]2[C@H]1c1cc(-c3cccc(F)c3)ccc1N[C@@H]2CO,/,29,/,100*,/
Cc1ccc2nc(-c3ccc(NC(=O)COC(=O)c4ccc([N+](=O)[O-])o4)cc3)sc2c1,-60,55*,-21,34,-11
C[C@@H]1CN([C@H](C)CO)C(=O)c2cc(NC(=O)Nc3ccc(C(F)(F)F)cc3)ccc2O[C@@H](C)CCCCO[C@H]1CN(C)C(=O)NC1CCCCC1,/,17,/,96*,/
NS(=O)(=O)c1ccc(Sc2ccccn2)c([N+](=O)[O-])c1,11,7,17,4,10
SMILES,HIF-2a inh,EWS-Fli block,CF NFkB block,PAX8 reporter,KKLEB tox
O=C(O)c1ccc(CSc2nc3c(c(=O)[nH]2)CCC3)cc1,13,-1,14,-4,-17
COCc1nc2ccccc2n1Cc1cccc(C)c1,-5,/,-3,-8,5
C[C@H]1CN([C@@H](C)CO)C(=O)Cc2cc(NS(C)(=O)=O)ccc2O[C@@H]1CN(C)CC1CCCCC1,/,-6,/,10,/
Cc1cccc2sc(NNC(=O)c3ccc(S(=O)(=O)N4CCCC(C)C4)cc3)nc12 (stereo not given),10,17,5,/,7
Cc1ccc(-n2nnc(-c3nccs3)n2)cc1,51*,82*,-2,36,-52*
Cc1ccc(OCC(O)CNC2CCCC2)c(C)c1 (stereo not given),6,5,-7,3,-6
CC(C)NC(=O)N[C@H]1CC[C@H](CCn2cc(-c3ccccc3)nn2)O[C@H]1CO,/,-27,/,5,/
CS(=O)(=O)Nc1ccc2c(c1)[C@@H]1C[C@@H](CC(=O)NCc3ccc(Oc4ccccc4)cc3)O[C@H](CO)[C@@H]1O2,/,53*,/,31,/
COC(=O)C[C@H]1CC[C@H]2[C@@H](COc3ccc(NC(=O)Nc4ccc(C#N)cc4)cc3C(=O)N2C)O1,/,3,/,/,/
CC(C)C#Cc1ccc([C@H]2[C@H](CO)N3CCCCN(C(=O)Nc4ccccc4)C[C@@H]23)cc1,/,9,/,50,/
COc1ccc(N2C(=O)CC(c3cc(OC)c(OC)c(OC)c3)CC2=O)cc1,5,25,-1,15,-3
Cc1ccccc1Cn1c(=N)n(CC(=O)c2ccc([N+](=O)[O-])cc2)c2ccccc21,20,2,38,/,-64*
C[C@@H]1CN([C@@H](C)CO)C(=O)c2cccc(NC(=O)Nc3ccc(C(F)(F)F)cc3)c2O[C@H]1CN(C)C(=O)Nc1ccc2c(c1)OCO2,/,-51,/,1,/
CCOc1ccc(/C=N/NC(=O)c2[nH]c3ccc(C)cc3c2C)cc1,-12,-3,5,-2,-8
C[C@@H]1CCCCO[C@H](CN(C)Cc2ccc(Cl)c(Cl)c2)[C@H](C)CN([C@@H](C)CO)C(=O)c2cc(NC(=O)Nc3ccc(C(F)(F)F)cc3)ccc2O1,/,-10,/,90*,/
C[C@H]1CN([C@@H](C)CO)C(=O)Cc2cc(NC(=O)CCC(F)(F)F)ccc2O[C@@H]1CN(C)Cc1ccc(C(F)(F)F)cc1,/,2,/,2,/
NC(=O)c1sc2nc3c(c(-c4ccco4)c2c1N)CCC3,4,-18,76*,/,-1
CS(=O)(=O)c1ccc(Cl)c(NC(=O)CSc2nc3ccccc3c(=O)n2Cc2ccco2)c1,15,4,43,-8,-54*
C[C@@H]1CCCCO[C@H](CN(C)C(=O)c2ccccc2)[C@H](C)CN([C@@H](C)CO)C(=O)c2cc(NC(=O)Nc3ccc(F)cc3)ccc2O1,/,2,/,7,/
CC[C@H](C)C1OC(=O)[C@@H](C)[C@@H](CC)NC(=O)[C@H](C)N(C)C(=O)C(C)(C)C(=O)C(C)NC(=O)[C@H](Cc2ccc(OC)cc2)N(C)C(=O)[C@H](C(C)C)N(C)C(=O)CNC(=O)[C@H](CC(C)C)N(C)C(=O)CNC1=O (stereo not given in full),34,/,96*,/,-94*
COc1ccc(NC(=O)Nc2ccc3c(c2)C(=O)N([C@@H](C)CO)C[C@@H](C)[C@@H](CN(C)CC2CCCCC2)OCCCC[C@@H](C)O3)cc1,/,24,/,77*,/
